Reference: the supplement of paper PMC12636033
± gives the standard deviation of the averaged measurements. The full ranking holds about 33,000 sequences; the median of “E-score (rank enrichment, -0.5 to 0.5)” is about -0.0075, and the highest 2% start at about 0.23. This is one part of a sample in which the highest values are shown more often than they occur.

The sequences below were run on WT Max(13-93) synthetic (M65Nle) (assay: PBM 8-mer E-score (E-score (rank enrichment, -0.5 to 0.5)); higher = stronger preferential binding).
Procedure: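 Protein binding microarray (universal PBM chip covering all 10-mers in fixed probe flanks) with chemically synthesized human Max(13-93) bHLH-LZ analogs (not full-length Max) bearing noncanonical residues (hArg, Tha, Aib, Nle at 65) and aromatic Cys staples. Read-out per 8-mer (and its reverse complement): E-score (rank-based enrichment, -0.5 to 0.5) and Z-score of median probe intensity.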

Sequence	PBM 8-mer E-score
CATCTCTA	-0.0266 ± 0.00032
CCCACGGC	-0.024 ± 0.17
CTAGCTCC	-0.117 ± 0.094
ACAATGAG	0.137 ± 0.029
CCCATTAA	0.0514 ± 0.069
AATTTAGC	0.121 ± 0.065
CCTTTTCA	0.245 ± 0.15
AAGCGCGC	0.0137 ± 0.0014
ATTTTGTA	0.237 ± 0.051
CAACCGGC	-0.263 ± 0.061
CCGGCCAC	-0.164 ± 0.0042
AGAATAAT	0.177 ± 0.0073
AAAGATAC	0.00254 ± 0.17
CATGCATC	0.101 ± 0.018
AATGTAAT	0.12 ± 0.11
CACGCGAC	0.271 ± 0.066
AGTCACAG	-0.117 ± 0.061
CCAGAGTC	-0.155 ± 0.0016
ATTACATG	0.223 ± 0.061
CTAAGTTA	-0.011 ± 0.089
ACCACGTA	0.0522 ± 0.0021
GCACGTTA	0.194 ± 0.078

Sequence	PBM 8-mer E-score
CGTACACG	0.257 ± 0.018
AGATGTGA	0.16 ± 0.038
ACGTGGCC	0.247 ± 0.0096
AACCATGA	0.145 ± 0.028
CCTGTGCG	-0.0525 ± 0.063
CGCAGGCA	-0.131 ± 0.12
ACCATACA	0.0446 ± 0.2
GAACCAAC	0.0313 ± 0.051
ATCCACAA	0.0288 ± 0.05
CGAGCGAG	0.0998 ± 0.018
CTACACTC	-0.0808 ± 0.031
AATGTGTA	0.167 ± 0.021
AATATATT	0.197 ± 0.047
AACATGGA	0.106 ± 0.052
TGCTGTAA	0.00145 ± 0.0042
ATCATATG	0.233 ± 0.0053
ACCAGGGA	0.0354 ± 0.19
GGGGACAA	-0.00341 ± 0.1
ATACTCCC	0.0233 ± 0.061
CATGGTCA	0.291 ± 0.031
CCACGTTC	0.0954 ± 0.045
GCTGCAGA	-0.00761 ± 0.073

Sequence	PBM 8-mer E-score
TGTGGAAA	0.249 ± 0.072
AACAAATA	0.235 ± 0.039
ACGTGTAG	0.1905 ± 0.0018
AAAATGAT	0.249 ± 0.13
GATGGCAA	0.158 ± 0.091
AACGTTTA	0.146 ± 0.049
AAGACACG	0.246 ± 0.021
AATGATAT	0.257 ± 0.086
ACTGATCG	-0.106 ± 0.045
CAATGTAC	0.0304 ± 0.16
AAGATACT	0.0763 ± 0.011
AATAATGC	0.245 ± 0.095
CTCGCGTC	-0.0607 ± 0.017
TAAGTTGA	0.0328 ± 0.044
AATTATAG	0.279 ± 0.07
CGTGGTAA	0.246 ± 0.1
ATGCTTTA	0.277 ± 0.0049
TATGTCAA	0.287 ± 0.054
CTGAGGAA	-0.111 ± 0.035
ACGCCAAC	-0.125 ± 0.04
GACAACAC	0.025 ± 0.0086
AATAACAT	0.181 ± 0.049

Sequence	PBM 8-mer E-score
ACATAATC	0.111 ± 0.029
AACCGTTC	-0.064 ± 0.11
GAGAGGTA	-0.0899 ± 0.13
CAAAACCC	0.138 ± 0.027
CGGCATGC	0.124 ± 0.05
CATGCTAC	0.0659 ± 0.14
AGTGTTTA	0.0808 ± 0.099
ACTAAAAT	0.073 ± 0.087
ATCATAAT	0.269 ± 0.033
GGTGGAAA	0.0407 ± 0.064
ACTGCATG	0.0467 ± 0.031
CACACGCC	0.0838 ± 0.085
ATCAAACA	0.238 ± 0.041
AGTTATCA	0.07501 ± 0.00026
GCTTTTCA	0.0385 ± 0.086
ATGATGAG	0.0781 ± 0.012
GATTAATA	0.266 ± 0.022
AAACATAT	0.144 ± 0.0056
TGTGTCAA	0.254 ± 0.011
CAATATAG	0.117 ± 0.021
